Source: PubChem BioAssay AID1159580 (chemical genetic matrix, 2015)
Among all 5,500 compounds or so, about 2,000 (36%) were called active. Another 18% or so got no clear call; they are omitted. Rule as the data show it: active = normalized growth mostly below about 0.91 (no sharp cut-off); inconclusive = no clear call, values can overlap the other calls; inactive = mostly above about 0.92. Some of the results follow.

Assay: chemical genetic growth profiling, strain panel (AID 1159580);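 also: tested at 20 µM; growth read once vehicle control cultures reached saturation at 30 °C; 1 = growth at the plate median or of vehicle wells; lower values mean less growth of the strain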
Details: growth OD

Measured: normalized growth

Nc1c(Br)cc(Br)cc1CNC1CCC(O)CC1 (stereo not given)
inactive: S. cerevisiae deletion strains, locus YJR066W, strain TOR1, stronger effect = lower value 0.936 | S. cerevisiae deletion strains, locus YKL009W, strain mrt4, stronger effect = lower value 0.985 | S. cerevisiae deletion strains, locus YKL068W, stronger effect = lower value 0.997 | S. cerevisiae deletion strains, locus YKL085W, strain MDH1 (second series), stronger effect = lower value 1 | S. cerevisiae deletion strains, locus YKL085W, strain MDH1, stronger effect = lower value 1 | S. cerevisiae deletion strains, locus YKL160W, strain elf1, stronger effect = lower value 1 | S. cerevisiae deletion strains, locus YKL190W, strain CNB1, stronger effect = lower value 1.01 | S. cerevisiae deletion strains, locus YKR001C, strain vps1, stronger effect = lower value 0.994 | S. cerevisiae deletion strains, locus YKR026C, strain gcn3, stronger effect = lower value 1.01 | S. cerevisiae deletion strains, locus YKR091W, strain srl3, stronger effect = lower value 1.02 | S. cerevisiae deletion strains, locus YLL001W, strain dnm1, stronger effect = lower value 1.02 | S. cerevisiae deletion strains, locus YLL026W, stronger effect = lower value 1.01 | S. cerevisiae deletion strains, locus YLL041C, strain sdh2, stronger effect = lower value 0.993 | S. cerevisiae deletion strains, locus YLR027C, strain aat2, stronger effect = lower value 0.997 | S. cerevisiae deletion strains, locus YLR039C, strain RIC1, stronger effect = lower value 1.03 | S. cerevisiae deletion strains, locus YLR058C, strain SHM2, stronger effect = lower value 1 | S. cerevisiae deletion strains, locus YLR102C, strain apc9, stronger effect = lower value 1.01 | S. cerevisiae deletion strains, locus YLR113W, strain HOG1, stronger effect = lower value 1.07 | S. cerevisiae deletion strains, locus YLR221C, strain rsa3, stronger effect = lower value 1.01 | S. cerevisiae deletion strains, locus YLR258W, strain gsy2, stronger effect = lower value 1 | S. cerevisiae deletion strains, locus YLR262C, strain YPT6 (second series), stronger effect = lower value 0.974 | S. cerevisiae deletion strains, locus YLR262C, strain YPT6, stronger effect = lower value 1.04 | S. cerevisiae deletion strains, locus YLR268W, strain sec22, stronger effect = lower value 0.982 | S. cerevisiae deletion strains, locus YLR320W, strain mms22, stronger effect = lower value 1.03 | S. cerevisiae deletion strains, locus YLR330W, strain CHS5, stronger effect = lower value 1.01 | S. cerevisiae deletion strains, locus YLR342W, strain FKS1 (second series), stronger effect = lower value 1.01 | S. cerevisiae deletion strains, locus YLR342W, strain FKS1, stronger effect = lower value 1.02 | S. cerevisiae deletion strains, locus YLR357W, strain rsc2, stronger effect = lower value 1.03 | S. cerevisiae deletion strains, locus YLR370C, strain arc18, stronger effect = lower value 0.997 | S. cerevisiae deletion strains, locus YLR371W, strain rom2, stronger effect = lower value 1.01 | S. cerevisiae deletion strains, locus YLR384C, strain iki3, stronger effect = lower value 1.01 | S. cerevisiae deletion strains, locus YLR418C, strain cdc73, stronger effect = lower value 0.949 | S. cerevisiae deletion strains, locus YML016C, strain PPZ1, stronger effect = lower value 1 | S. cerevisiae deletion strains, locus YML032C, strain rad52, stronger effect = lower value 0.996 | S. cerevisiae deletion strains, locus YML120C, strain ndi1, stronger effect = lower value 1.05 | S. cerevisiae deletion strains, locus YML124C, strain tub3, stronger effect = lower value 0.996 | S. cerevisiae deletion strains, locus YMR058W, strain fet3, stronger effect = lower value 1.02 | S. cerevisiae deletion strains, locus YMR078C, strain ctf18, stronger effect = lower value 1.01 | S. cerevisiae deletion strains, locus YMR125W, strain sto1, stronger effect = lower value 1.01 | S. cerevisiae deletion strains, locus YMR129W, stronger effect = lower value 1.02 | S. cerevisiae deletion strains, locus YMR205C, strain PFK2, stronger effect = lower value 1 | S. cerevisiae deletion strains, locus YMR223W, strain ubp8, stronger effect = lower value 0.991 | S. cerevisiae deletion strains, locus YMR231W, strain pep5, stronger effect = lower value 1.02 | S. cerevisiae deletion strains, locus YMR307W, strain GAS1, stronger effect = lower value 1.12 | S. cerevisiae deletion strains, locus YNL067W, strain RPL9B, stronger effect = lower value 0.994 | S. cerevisiae deletion strains, locus YNL071W, strain lat1, stronger effect = lower value 1.01 | S. cerevisiae deletion strains, locus YNL128W, strain TEP1, stronger effect = lower value 1.02 | S. cerevisiae deletion strains, locus YNL153C, strain GIM3, stronger effect = lower value 0.99 | S. cerevisiae deletion strains, locus YNL183C, strain NPR1, stronger effect = lower value 0.981 | S. cerevisiae deletion strains, locus YNL209W, strain ssb2, stronger effect = lower value 1 | S. cerevisiae deletion strains, locus YNL233W, strain BNI4, stronger effect = lower value 0.991 | S. cerevisiae deletion strains, locus YNL248C, strain rpa49, stronger effect = lower value 1 | S. cerevisiae deletion strains, locus YNL250W, strain rad50, stronger effect = lower value 0.994 | S. cerevisiae deletion strains, locus YNL271C, strain bni1, stronger effect = lower value 1 | S. cerevisiae deletion strains, locus YNL298W, strain CLA4, stronger effect = lower value 1.03 | S. cerevisiae deletion strains, locus YNL307C, strain MCK1, stronger effect = lower value 1.01 | S. cerevisiae deletion strains, locus YNL322C, strain KRE1 (second series), stronger effect = lower value 1.02 | S. cerevisiae deletion strains, locus YNL322C, strain KRE1, stronger effect = lower value 1 | S. cerevisiae deletion strains, locus YNR049C, strain mso1, stronger effect = lower value 0.987 | S. cerevisiae deletion strains, locus YNR052C, strain pop2, stronger effect = lower value 1 | S. cerevisiae deletion strains, locus YOL006C, strain TOP1, stronger effect = lower value 0.95 | S. cerevisiae deletion strains, locus YOL012C, strain htz1 0.731 | S. cerevisiae deletion strains, locus YOL147C, strain pex11, stronger effect = lower value 0.998 | S. cerevisiae deletion strains, locus YOR001W, strain rrp6, stronger effect = lower value 0.996 | S. cerevisiae deletion strains, locus YOR061W, strain CKA2, stronger effect = lower value 1.01 | S. cerevisiae deletion strains, locus YOR069W, strain VPS5, stronger effect = lower value 1 | S. cerevisiae deletion strains, locus YOR070C, strain gyp1, stronger effect = lower value 1 | S. cerevisiae deletion strains, locus YOR080W, strain dia2, stronger effect = lower value 1.02 | S. cerevisiae deletion strains, locus YOR083W, strain WHI5, stronger effect = lower value 0.997 | S. cerevisiae deletion strains, locus YOR106W, strain vam3, stronger effect = lower value 1.02 | S. cerevisiae deletion strains, locus YOR136W, strain idh2, stronger effect = lower value 0.995 | S. cerevisiae deletion strains, locus YOR144C, strain elg1, stronger effect = lower value 0.994 | S. cerevisiae deletion strains, locus YOR184W, strain ser1, stronger effect = lower value 0.992 | S. cerevisiae deletion strains, locus YOR231W, strain MKK1, stronger effect = lower value 1.06 | S. cerevisiae deletion strains, locus YOR265W, strain rbl2, stronger effect = lower value 1.01 | S. cerevisiae deletion strains, locus YOR270C, strain vph1, stronger effect = lower value 1.01 | S. cerevisiae deletion strains, locus YOR290C, strain snf2, stronger effect = lower value 0.984 | S. cerevisiae deletion strains, locus YOR316C, strain cot1, stronger effect = lower value 1 | S. cerevisiae deletion strains, locus YPL051W, strain arl3, stronger effect = lower value 1.01 | S. cerevisiae deletion strains, locus YPL055C, strain LGE1, stronger effect = lower value 0.978 | S. cerevisiae deletion strains, locus YPL078C, strain atp4, stronger effect = lower value 0.999 | S. cerevisiae deletion strains, locus YPL106C, strain sse1, stronger effect = lower value 1.03 | S. cerevisiae deletion strains, locus YPL240C, strain hsp82, stronger effect = lower value 1.01 | S. cerevisiae deletion strains, locus YPL256C, strain CLN2, stronger effect = lower value 1.06 | S. cerevisiae deletion strains, locus YPR119W, strain clb2, stronger effect = lower value 1 | S. cerevisiae deletion strains, locus YPR141C, strain kar3, stronger effect = lower value 0.99 | S. cerevisiae deletion strains, locus YPR163C, strain tif3, stronger effect = lower value 1 | S. cerevisiae deletion strains, locus YPR167C, strain met16, stronger effect = lower value 0.998 | S. cerevisiae deletion strains, strain wtn01, stronger effect = lower value 1 | S. cerevisiae strains, strain wild type, stronger effect = lower value 1.01
